These results are taken from PubChem BioAssay.

In test [1] the test system is TRPC4 beta (transient receptor potential cation channel C4), mouse. Put plainly: TRPC4 cation channel opening, retest – cell-based, Fluo4 calcium, HEK293 TRPC4beta/mu-opioid, duplicates, 10 µM, confirmation (AID 2426).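 On activation: percent rise of integrated ratio over buffer wells lacking compound which define 0%.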 The settings on record: Fluo4 calcium fluorescence, at 10 µM; active compounds read high.
The test system of test [2] is transient receptor potential cation channel C4 beta (TRPC4), mouse. Put plainly: TRPC4 cation channel opening, second retest – cell-based, second round, Fluo4, HEK293 TRPC4beta/mu-opioid, 1 µM, confirmation (AID 2461;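 active means primary screen active and over 50% activation in each of two duplicate runs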;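 on activation: 0% = wells without test compound as baseline of integrated fluorescence ratio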). The settings on record: Fluo4 calcium fluorescence, at 1 µM; active compounds read high.
Test [3] concerns TRPC4 (transient receptor potential cation channel C4 beta), mouse. Briefly: potentiation of DAMGO EC20 TRPC4 response – cell-based, second round, Fluo-4, HEK293 TRPC4beta/mu-opioid, 1 µM, confirmation (AID 2554;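 active means primary screen hit whose fluorescence ratio, in both repeats, exceeds the weak agonist control mean by 3 SD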). The settings on record: DAMGO EC20, Fluo-4 calcium flux, at 1 µM; active compounds read high.
Test [4] deals with TRPC4 beta (transient receptor potential cation channel C4), mouse. Briefly: potentiation of DAMGO EC20 TRPC4 response – cell-based, Fluo-4, HEK293 TRPC4beta/mu-opioid, confirmation (AID 2555;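 active means primary screen hit whose calcium fluorescence ratio, in both repeats, exceeds the weak agonist control mean by 3 SD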). The conditions noted are these: DAMGO EC20, Fluo-4 calcium flux, at 10 µM; active compounds read high.
Test [5] addresses Short transient receptor potential channel 4 (Mus musculus) (UniProt Q9QUQ5). Briefly: blockers of DAMGO-evoked TRPC4 calcium flux – cell-based, Fluo4, HEK293 TRPC4beta/mu-opioid, confirmation (AID 2636;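 active means calcium signal cut by more than 3 SD below the full-agonist control yet still positive, in both repeats and the earlier primary screen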). The settings on record: at 10 µM; active compounds read high.
Test [6] has the same target. Put plainly: blockers of DAMGO-evoked TRPC4 calcium flux – cell-based, second round, Fluo4, HEK293 TRPC4beta/mu-opioid, 1 µM, confirmation (AID 2637;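 active means calcium signal ratio cut to more than 3 SD under the fully stimulated control mean yet still positive, in both repeats and the primary screen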). The settings on record: at 1 µM; active compounds read high.
Test [7] shares this target. Briefly: potentiation of DAMGO-evoked TRPC4 calcium signal – cell-based, HEK293 TRPC4/mu-opioid, Fluo-4 calcium, EC20 DAMGO, dose response (AID 434941;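 active means earlier screen potentiator hit that boosts the TRPC4 ion channel at some dose, with a dose response; inactive means no potentiation, no dose response, or not a prior hit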;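 further: calcium entry triggered by an EC20 dose of DAMGO at the co-expressed mu-opioid receptor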).
The target is the same in test [8]. Put plainly: block of DAMGO-driven TRPC4 calcium entry – cell-based, HEK293 TRPC4/mu-opioid, Fluo-4 calcium, dose response (AID 434942;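 active means primary screen inhibitor hit that blocks the TRPC4 channel at some tested dose, yielding a dose curve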).
The target in test [9] is Short transient receptor potential channel 6 (Mus musculus) (UniProt Q61143). Briefly: TRPC6 blockade by TRPC4 inhibitor hits – cell-based, HEK293, membrane potential dye, duplicate, selectivity assay for TRPC4 inhibitor project, confirmation (AID 434948;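 active means active in primary screen and both duplicates, each dropping signal beyond three positive-control SD with fluorescence still positive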). The settings on record: HEK293 TRPC6, membrane potential dye fluorescence, at 10 µM, stimulated with maximal-effect acetylcholine; active compounds read high.
Sequence of Short transient receptor potential channel 6 (Mus musculus) (Q61143 whole entry, looked up): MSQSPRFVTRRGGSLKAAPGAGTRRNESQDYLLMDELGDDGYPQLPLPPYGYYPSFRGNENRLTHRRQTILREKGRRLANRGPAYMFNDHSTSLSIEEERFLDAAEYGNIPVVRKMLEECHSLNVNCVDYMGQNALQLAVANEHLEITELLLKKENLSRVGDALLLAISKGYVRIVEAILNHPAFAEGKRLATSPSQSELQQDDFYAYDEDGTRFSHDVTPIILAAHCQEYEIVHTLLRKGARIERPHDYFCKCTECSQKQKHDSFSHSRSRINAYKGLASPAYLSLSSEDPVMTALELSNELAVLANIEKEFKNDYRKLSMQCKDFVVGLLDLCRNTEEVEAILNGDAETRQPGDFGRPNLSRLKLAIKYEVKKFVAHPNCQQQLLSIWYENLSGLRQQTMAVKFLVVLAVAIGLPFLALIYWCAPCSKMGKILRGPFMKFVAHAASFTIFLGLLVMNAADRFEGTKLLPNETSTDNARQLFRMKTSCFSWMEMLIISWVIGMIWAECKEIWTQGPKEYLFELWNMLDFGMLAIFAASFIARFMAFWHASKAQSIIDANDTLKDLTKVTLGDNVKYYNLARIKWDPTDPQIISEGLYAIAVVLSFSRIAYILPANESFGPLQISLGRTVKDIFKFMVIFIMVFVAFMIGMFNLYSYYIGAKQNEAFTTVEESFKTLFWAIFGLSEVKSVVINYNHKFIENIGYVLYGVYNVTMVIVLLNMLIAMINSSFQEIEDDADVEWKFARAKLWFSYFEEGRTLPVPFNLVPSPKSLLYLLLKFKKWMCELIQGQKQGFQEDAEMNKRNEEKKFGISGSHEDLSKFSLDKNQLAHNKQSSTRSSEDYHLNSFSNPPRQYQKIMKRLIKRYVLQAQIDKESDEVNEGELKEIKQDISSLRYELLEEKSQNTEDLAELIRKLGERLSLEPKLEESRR

Test [10] shares this target. Briefly: TRPC6 opening by TRPC4 activator hits – cell-based, HEK293, membrane potential dye, duplicate, selectivity assay for TRPC4 activator project, confirmation (AID 434950;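 active means membrane potential signal rise above negative control mean plus 3 SD in both duplicates, also active in the earlier TRPC4 screen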;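 on activation: 0% = buffer only wells and 100% = acetylcholine maximal-effect wells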). The conditions noted are these: HEK293 TRPC6, membrane potential fluorescence, at 10 µM; activation: active compounds read high; outcome: activation.
For test [11] the target is unchanged. Put plainly: positive modulators of mouse TRPC6 channel – HEK293 cells, membrane potential dye, duplicate, selectivity assay for TRPC4 potentiator project, confirmation (AID 434952;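 active means compound raising the membrane signal above positive-control mean plus 3 SD in both repeats, and a primary screen hit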). The settings on record: HEK293 TRPC6, membrane potential dye fluorescence, at 10 µM, maximal acetylcholine added after compound; active compounds read high.
In test [12] the target is Short transient receptor potential channel 4 (Mus musculus) (UniProt Q9QUQ5). Briefly: calcium flux activators in TRPC4/5HT1a cells, counter-screen for TRPC4 activator project, cell-based, second counter screen, HEK293 TRPC4/5HT1a, Fluo-4 (AID 434977;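 active means calcium signal rise above buffer-control mean plus 5 SD in both duplicates, and also a hit in the primary screen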;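 on activation: plate controls were assay buffer for no effect and maximal serotonin response for full effect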). The conditions noted are these: Fluo-4 calcium flux, at 10 µM; active compounds read high. In general terms: Calcium assays in cells follow changes in intracellular calcium, usually with a dye or a luminescent sensor.
Sequence of Short transient receptor potential channel 4 (Mus musculus) (Q9QUQ5 whole entry, looked up): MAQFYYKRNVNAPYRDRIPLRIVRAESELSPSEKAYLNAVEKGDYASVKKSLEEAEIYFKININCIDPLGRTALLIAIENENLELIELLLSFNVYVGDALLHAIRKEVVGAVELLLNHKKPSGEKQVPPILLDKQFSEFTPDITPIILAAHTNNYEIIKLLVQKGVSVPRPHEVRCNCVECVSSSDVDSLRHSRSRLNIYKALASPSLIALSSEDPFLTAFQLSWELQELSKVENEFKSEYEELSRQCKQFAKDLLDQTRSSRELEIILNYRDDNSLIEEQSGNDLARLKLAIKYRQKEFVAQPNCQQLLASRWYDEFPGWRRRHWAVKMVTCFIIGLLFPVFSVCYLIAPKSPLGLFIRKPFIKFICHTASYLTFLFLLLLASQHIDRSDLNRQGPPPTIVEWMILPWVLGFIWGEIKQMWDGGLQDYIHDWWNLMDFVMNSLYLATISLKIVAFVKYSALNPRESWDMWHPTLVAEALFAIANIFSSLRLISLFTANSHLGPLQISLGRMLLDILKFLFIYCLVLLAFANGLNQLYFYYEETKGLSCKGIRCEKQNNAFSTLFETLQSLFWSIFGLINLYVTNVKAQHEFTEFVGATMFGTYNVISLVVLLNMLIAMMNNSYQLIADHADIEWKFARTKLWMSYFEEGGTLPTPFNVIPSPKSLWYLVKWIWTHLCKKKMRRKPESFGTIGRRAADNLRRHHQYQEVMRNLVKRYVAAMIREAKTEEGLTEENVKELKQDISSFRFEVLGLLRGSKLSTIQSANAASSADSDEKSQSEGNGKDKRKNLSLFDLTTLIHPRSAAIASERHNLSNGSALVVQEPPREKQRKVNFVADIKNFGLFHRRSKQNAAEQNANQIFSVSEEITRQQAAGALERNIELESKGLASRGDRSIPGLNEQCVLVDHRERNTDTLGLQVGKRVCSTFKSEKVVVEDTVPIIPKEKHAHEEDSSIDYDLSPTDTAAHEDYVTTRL

The nature of test [13]: serotonin-gated TRPC4 signal block – cell-based, second counter screen, HEK293 TRPC4/5HT1a, Fluo-4, counter-screen for TRPC4 inhibitor project, confirmation (AID 434978;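 active means primary screen active whose calcium signal fell more than 3 SD beyond the full-serotonin control mean in both duplicate plates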;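 further: serotonin given first at submaximal then at maximal dose after compound preincubation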). The settings on record: Fluo-4 calcium flux, at 10 µM, serotonin added to trigger calcium flux; active compounds read high. Background: A counterscreen serves to expose hits that act by an unwanted route or on another target.

The test system of test [14] is TRPC4 (mouse), co-expressed with 5HT1a in HEK293. Briefly: enhancement of serotonin-evoked TRPC4 response – cell-based, second counter screen, HEK293 TRPC4/5HT1a, Fluo-4, counter-screen for TRPC4 potentiator project, confirmation (AID 434979;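 active means signal rise over 3 SD above mean of control wells given weak agonist, in both repeats and first screen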). The settings on record: Fluo-4 calcium flux, at 10 µM, serotonin added at its EC20 dose; active compounds read high.
Test [15] in a line: nonspecific calcium rise without TRPC4 – cell-based, HEK293 mu-opioid receptor line, counter-screen for TRPC4 activator project, confirmation (AID 449723;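 active means hit in primary screen, with calcium signal over 5 SD above buffer well mean in both duplicates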;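 further: counter screen cells carry the mu-opioid receptor alone and lack TRPC4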). The conditions noted are these: HEK293 mu-opioid cells, Fluo-4 calcium fluorescence, at 10 µM; active compounds read high.
Test [16] is described as follows: nonspecific potentiation of DAMGO calcium response – cell-based, HEK293 mu-opioid receptor line, counter-screen for TRPC4 allosteric potentiator project, confirmation (AID 449724;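 active means calcium signal rise more than 3 SD above the low-dose agonist control mean, in both duplicate plates and the primary screen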;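 further: HEK293 cells carrying mu-opioid receptor only with no TRPC4 channel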). The conditions noted are these: HEK293 mu-opioid receptor cells, Fluo-4 calcium flux, at 10 µM, compound added before EC20 DAMGO stimulus; active compounds read high.
The nature of test [17]: nonspecific flux increase, KCNQ1-free cells – parental CHO cells, counter-screen for KCNQ1 potentiator project (AID 493006;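 active means duplicate-averaged activation above buffer control mean plus 5 SD of those controls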;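 on activation: fluorescence ratio of max minus min over baseline after K+ and Tl+ depolarization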). The settings on record: parental CHO-K1 cells, FluxOR thallium flux, at 10 µM; active compounds read high.
In test [18] the target is Potassium voltage-gated channel subfamily KQT member 1 (Homo sapiens) (UniProt P51787). Put plainly: enhancement of KCNQ1 channel thallium flux – FluxOR thallium flux, CHO cells, duplicates, confirmation (AID 493007;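 active means potentiation averaged over duplicate wells exceeding buffer-only control mean by more than 3 SD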;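 on outcome: cells depolarized by a potassium plus thallium sulfate stimulus after compound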;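 on potentiation: 0% = buffer-only wells and 100% = R-L3 activator control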). The settings on record: KCNQ1 cell line, FluxOR thallium flux fluorescence, at 10 µM; active compounds read high, % of reference activator effect, buffer zero.
Sequence of Potassium voltage-gated channel subfamily KQT member 1 (Homo sapiens) (P51787 whole entry, looked up): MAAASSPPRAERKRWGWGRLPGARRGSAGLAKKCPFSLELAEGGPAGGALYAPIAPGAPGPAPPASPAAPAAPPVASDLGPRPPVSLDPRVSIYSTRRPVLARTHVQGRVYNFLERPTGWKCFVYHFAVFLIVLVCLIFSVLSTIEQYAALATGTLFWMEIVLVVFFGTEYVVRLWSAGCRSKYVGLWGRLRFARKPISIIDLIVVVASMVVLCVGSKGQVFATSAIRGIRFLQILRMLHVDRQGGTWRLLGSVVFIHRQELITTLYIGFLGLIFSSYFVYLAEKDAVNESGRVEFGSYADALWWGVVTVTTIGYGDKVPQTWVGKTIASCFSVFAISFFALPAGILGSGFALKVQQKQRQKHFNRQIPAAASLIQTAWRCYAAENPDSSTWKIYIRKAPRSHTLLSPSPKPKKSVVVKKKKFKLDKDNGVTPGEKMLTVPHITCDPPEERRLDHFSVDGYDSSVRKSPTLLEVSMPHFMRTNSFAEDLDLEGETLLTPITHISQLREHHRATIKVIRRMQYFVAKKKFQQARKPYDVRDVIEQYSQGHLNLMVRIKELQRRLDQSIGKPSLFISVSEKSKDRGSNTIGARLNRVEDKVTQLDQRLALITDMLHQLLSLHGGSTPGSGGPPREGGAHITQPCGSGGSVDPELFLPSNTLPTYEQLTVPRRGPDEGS
The target in test [19] is Potassium voltage-gated channel subfamily KQT member 2 (Rattus norvegicus) (UniProt O88943). Briefly: KCNQ2 thallium flux enhancement – KCNQ2-CHO-K1 cells, selectivity assay for KCNQ1 potentiator project (AID 493009;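 active means mean duplicate potentiation above the buffer control mean plus 5 SD of buffer wells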;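 further: assay conditions were tuned for KCNQ1 rather than KCNQ2 modulators; signal is max minus min fluorescence divided by baseline after thallium stimulus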). The conditions noted are these: FluxOR thallium flux fluorescence, at 10 µM; active compounds read high, scaled: buffer 0, activator control 100.
Sequence of Potassium voltage-gated channel subfamily KQT member 2 (Rattus norvegicus) (O88943 whole entry, looked up): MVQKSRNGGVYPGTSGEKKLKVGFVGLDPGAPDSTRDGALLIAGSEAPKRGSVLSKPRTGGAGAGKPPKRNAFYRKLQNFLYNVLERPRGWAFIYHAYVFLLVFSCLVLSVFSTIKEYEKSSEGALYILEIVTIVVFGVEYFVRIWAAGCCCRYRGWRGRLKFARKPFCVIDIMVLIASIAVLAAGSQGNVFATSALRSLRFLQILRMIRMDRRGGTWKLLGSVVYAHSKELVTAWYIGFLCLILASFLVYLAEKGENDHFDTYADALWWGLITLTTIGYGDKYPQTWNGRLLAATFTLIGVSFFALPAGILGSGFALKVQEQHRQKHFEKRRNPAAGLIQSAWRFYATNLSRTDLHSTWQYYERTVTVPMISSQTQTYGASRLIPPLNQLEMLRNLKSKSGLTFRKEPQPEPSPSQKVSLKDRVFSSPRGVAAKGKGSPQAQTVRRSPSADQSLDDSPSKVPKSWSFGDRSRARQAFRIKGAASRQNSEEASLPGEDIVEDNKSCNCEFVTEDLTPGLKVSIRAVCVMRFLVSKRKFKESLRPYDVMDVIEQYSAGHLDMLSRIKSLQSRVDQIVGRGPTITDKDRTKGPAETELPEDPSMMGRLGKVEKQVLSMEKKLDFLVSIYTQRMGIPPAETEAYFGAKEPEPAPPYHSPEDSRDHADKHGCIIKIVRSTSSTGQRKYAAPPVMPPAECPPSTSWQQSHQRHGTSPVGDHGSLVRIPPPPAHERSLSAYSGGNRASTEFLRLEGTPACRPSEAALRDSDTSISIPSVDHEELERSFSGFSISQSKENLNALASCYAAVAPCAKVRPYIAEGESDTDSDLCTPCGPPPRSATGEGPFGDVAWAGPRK
The target in test [20] is Potassium voltage-gated channel subfamily KQT member 1 (Homo sapiens) (UniProt P51787). Briefly: KCNQ1 activators by electrophysiology – IonWorks patch clamp, KCNQ1-CHO cells, orthogonal assay for KCNQ1 potentiator project, confirmation (AID 493184;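 active means current rise at least 3 SD above the untreated control mean in each of two repeat wells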). The conditions noted are these: automated patch clamp current, at 10 µM; active compounds read high. In general terms: In patch-clamp work, channel activity is measured electrically.

Each structure is given as a SMILES string. For some of these results: Results with a measured potency or affinity are listed apart. Activity calls are given as the source filed them.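 How the source made its calls, unless noted: active means fluorescence ratio normalized to control raised more than 50% in primary screen plus both repeat runs; inactive means the rest.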

On to `CSCCC(NS(=O)(=O)c1ccc2c(c1)c(=O)n(C)c(=O)n2C)C(=O)NC1CCN(Cc2ccccc2)CC1` (configuration not stated), for which the outcome in test [1], in [2], in [3], in test [4], in [5] and in test [6] was inactive. Moreover, the outcome in test [7], in [8], in test [9], in test [10], in test [11] and in test [13] was inactive. In addition, the outcome in test [14], in test [15] and in test [16] was inactive. For the same molecule, the activation in test [12] is 8.04% (active).

For `OCCN1CCN(Cc2cc(Br)cc(Br)c2O)CC1`, the activation was 199% (active) in [1], 170% (active) in test [2], 32% (active) in test [10] and 85.4% (active) in test [12]. Further, the outcome in [3], in [4], in test [5], in test [6], in test [7] and in [8] was inactive. The result in test [9], in test [11], in [13], in test [14], in test [15] and in [16] was inactive. The result in test [17], in test [18], in test [19] and in [20] was inactive.

As to `COC(=O)C1=NN(C(=O)c2cccc(Br)c2)C(O)(c2ccc(Cl)cc2)C1` (configuration not stated), the values for the activation in test [1], in test [12] and in [17] were 121% (active), 98.1% (active) and 575% (active), respectively. The outcome in test [2], in [3], in test [4], in [5], in test [6] and in test [7] was inactive. Besides, the outcome in [8], in [9], in [10], in [11], in test [13] and in [14] was inactive. For the same molecule, the outcome in test [15], in [16] and in test [20] was inactive. Also, the potentiation in test [18] is 318% (active); in test [19], 745% (active).

`CCOC(=O)[C@@H]1CCNC[C@@H]1c1ccccc1`: the values for the activation in test [1], in test [2] and in [10] were 217% (active), 83% (active) and 30.5% (active), respectively. Also, the outcome in test [3], in test [4], in [5], in test [6], in [7] and in test [8] was inactive. In addition, the outcome in [9], in test [11], in test [12], in test [13], in test [14] and in [15] was inactive. The outcome in test [16] was inactive.

`CC[C@@H](C(=O)[C@@H](C)[C@@H](O)[C@H](C)CCc1ccc(C)c(O)c1C(=O)O)[C@H]1O[C@](CC)([C@H]2CC[C@](O)(CC)[C@H](C)O2)C[C@@H]1C`: the activation in test [1] is 472% (active); in [10], 58.5% (active); in [12] it was 177% (active); in test [15] it was 82.7% (active); in test [17], 558% (active). The outcome in [2], in test [3], in test [4], in test [5], in [6] and in test [7] was inactive. Moreover, the outcome in test [8], in test [9], in test [11], in test [13], in [14] and in [16] was inactive. For the same molecule, in test [20], the outcome was inactive. The potentiation in [18] is 149% (active); in test [19] it was 502% (active).

Regarding `CC(C)(C)c1cc(CCC(=O)NNC(=S)NC(=O)c2ccccc2)cc(C(C)(C)C)c1O`, the activation was 150% (active) in test [1], 92% (active) in [12], 41.2% (active) in [15] and 188% (active) in test [17]. Moreover, the result in test [2], in test [3], in test [4], in [5], in [6] and in test [7] was inactive. Moreover, the result in test [8], in test [9], in test [10], in [11], in test [13] and in test [14] was inactive. Moreover, the outcome in [16] and in test [20] was inactive. Also, the potentiation in test [18] was 61% (active); in test [19], 185% (active).
